# PI5P4Ka inh = blocks human PI5P4K alpha kinase activity; P48426; PI5P4Kalpha enzyme, ADP-Glo luminescence, 60 min; hits give low values; max response, %; 1.2% of 330,000 active; active = max response of -50% or lower; inconclusive = between -30% and -50%; inactive = -30% or higher; also: value at the top dose of about 77 µM; % is scaled to controls: 0 for no effect and ±100 for the full control effect
#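 qHTS, 1536-well: enzyme/substrate mix, compound by pin tool, 5 microM ATP final; RT 60 min; ADP-Glo reagents 1 (45 min) then 2 (30 min); luminescence.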
# KAT2A inh = inhibitors of human GCN5L2 histone acetyltransferase | Q92830 | GCN5L2 HAT assay, ThioGlo1 CoA-SH fluorescence | Potency, µM (top dose mostly 58.9 µM), for inactives: at the top dose activity change, negative = inhibition, usual class: inhibitors | 0.21% of 390,000 active | AID 504327; also: potency is read from the fitted curve at half-maximal effect; % is scaled to controls: 0 for no effect and ±100 for the full control effect
# Target sequence (Q92830 whole entry, looked up): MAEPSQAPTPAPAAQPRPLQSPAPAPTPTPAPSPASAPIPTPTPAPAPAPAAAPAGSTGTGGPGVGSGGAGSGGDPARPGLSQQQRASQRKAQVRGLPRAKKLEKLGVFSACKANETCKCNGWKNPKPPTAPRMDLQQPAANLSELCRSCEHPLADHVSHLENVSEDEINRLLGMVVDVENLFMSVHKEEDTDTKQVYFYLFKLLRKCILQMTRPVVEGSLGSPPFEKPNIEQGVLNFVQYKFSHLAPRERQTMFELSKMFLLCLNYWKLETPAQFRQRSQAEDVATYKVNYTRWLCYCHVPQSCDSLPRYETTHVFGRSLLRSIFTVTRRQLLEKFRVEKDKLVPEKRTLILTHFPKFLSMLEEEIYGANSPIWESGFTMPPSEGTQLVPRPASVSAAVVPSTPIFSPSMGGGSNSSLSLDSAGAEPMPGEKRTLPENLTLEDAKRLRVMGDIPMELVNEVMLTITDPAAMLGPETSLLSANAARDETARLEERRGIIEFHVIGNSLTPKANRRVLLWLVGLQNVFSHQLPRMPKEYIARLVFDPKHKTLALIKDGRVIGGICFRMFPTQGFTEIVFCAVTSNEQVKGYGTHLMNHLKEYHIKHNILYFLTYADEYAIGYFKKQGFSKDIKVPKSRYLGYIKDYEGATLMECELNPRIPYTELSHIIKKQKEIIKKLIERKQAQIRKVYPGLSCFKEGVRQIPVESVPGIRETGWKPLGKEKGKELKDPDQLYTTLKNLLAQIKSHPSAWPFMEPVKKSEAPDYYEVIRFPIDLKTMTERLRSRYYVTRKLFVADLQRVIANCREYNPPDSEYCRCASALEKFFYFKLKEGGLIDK
#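 ThioGlo1-coupled HAT assay: 20nM GCN5L2, 70uM acetyl-CoA, 75uM H3(1-25) peptide, pH 7.5. Fluorescence read at 340/540nm at start and after 20 min at room temperature.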
# PLK1 PBD inh = blocks phosphopeptide binding to human PLK1 polo-box domain | P53350 | Plk1 PBD binding of FITC phosphopeptide, fluorescence polarization | Potency, µM, without a hit: max response, negative = inhibition, actives largely listed as inhibitors | 2.8% of 360,000 active | AID 720504; also: potency is read from the fitted curve at half-maximal effect; series mostly up to about 57 µM; % is scaled to controls: 0 for no effect and ±100 for the full control effect; nearly all actives have a fitted effect of over 65% in size
# Rango complex inh = Rango-importin beta binding inhibition; Q14974; Rango CFP/YFP FRET sensor + importin beta, 45 min; Potency, µM (highest dose often 92.2 µM), inactives show top-dose inhibition of complex formation; 0.031% of 340,000 active; AID 540263; calls by dose curve;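 also: potency is read from the fitted curve at half-maximal effect; 0% = DMSO wells and 100% = buffer wells lacking importin beta; nearly all actives have a fitted effect of over 15% in size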
#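 FRET biosensor (snurportin 1 IBB flanked by EYFP and cerulean), 50 nM, with compound 5 min, then 0.125 microM importin beta in PBS, 1 mM DTT, 0.02% Tween-20, 0.1% BSA. CFP/YFP ratio read after 45 min at room temperature; pre-read flags interference.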
# Rango release inh = inhibitors of RanGTP-induced Rango-importin beta complex dissociation. Potency, µM (top dose mostly 46.1 µM), without a hit: at the highest dose activity change, negative = inhibition. Biochemical FRET Rango-importin beta, RanGTP-induced dissociation. 0.071% of 340,000 active; calls by dose curve; also: potency is read from the fitted curve at half-maximal effect; % of control where 0% means no effect; nearly all actives have a fitted effect of over 45% in size
#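 FRET read at 45 min, room temperature: inhibitors block the CFP/YFP signal rise when RanGTP (0.6 uM Ran, 2 mM GTP, 0.2 uM RCC1) frees Rango (0.1 uM) from importin beta (0.25 uM). Pre-read after 5 min compound exposure flags interference.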
# VDR inhibitor = blocks the human vitamin D receptor. P11473. Potency, µM, for inactives: max response, negative = inhibition, hits mostly inhibitors. AID 504847. VDR-SRC2-3 peptide fluorescence polarization, 2 h. 0.93% of 400,000 active; also: potency is read from the fitted curve at half-maximal effect; % is scaled to controls: 0 for no effect and ±100 for the full control effect
#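 Signal is fluorescence polarization, reporting how far test compounds block the interaction of VDR with the SRC2-3 coregulator peptide after a 2 h room-temperature incubation.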
# Starred values were filed as active, the others as inactive; ? = inconclusive; / = no result shown; ! = a repeat was not active. Rows were chosen to be rich in hits. Some 3.6% of all compounds tested hit in one or more screens of this group. Unless noted, calls follow the shape of the dose curve; as a rule, active = well fitted curve in the direction sought with a large enough effect; inconclusive = small, poorly fitted or top-dose-only effect, or another doubt; inactive = no such curve, though single readings can be large; an effect the other way counts as inactive or inconclusive.
SMILES,PI5P4Ka inh,KAT2A inh,PLK1 PBD inh,Rango complex inh,Rango release inh,VDR inhibitor
O=C(Nc1ncccc1O)c1ccc(Oc2ccccc2)cc1,0.4,-5.6%,29.9µM*,-1.5%,8.3%,?
N#C/C(=C\c1cccc(Br)c1)C(=O)N1CCCCC1,-1.2,-4.3%,?,0.8%,3.0%,50.1µM*
Cc1ccccc1Nc1cc(C(=O)NCC2CCCO2)c2ccccc2n1 (stereo unspecified),-22.2,-0.5%,10.6µM*,-1.1%,1.1%,?
Cc1ccc(C2C(C#N)=C(N)SC(N)=C2C#N)cc1,-85.0*,-3.5%,33.3%,?,?,-19.6%
N#CCC(=O)N/N=C/c1coc2ccccc2c1=O,-86.1*,-0.4%,-9.7%,-0.8%,-22.1%,-13.7%
Cc1cccc(C)c1NC(=O)CSc1nnc(C)n1CC1CCCO1 (stereo unspecified),-3.7,-6.3%,23.8µM*,-0.7%,-11.5%,-5.8%
CCOC(=O)C1=NN(c2ccccc2)C(=O)/C1=C\c1ccc(N(C)C)cc1,1.1,-21.9%,1.89µM*,-3.6%,-6.1%,?
Cc1cc(C)nc(N/N=C/c2sccc2C)n1,-53.1*,-18.1%,18.9µM*,0.5%,-1.1%,?
COc1ccccc1NC(=O)COn1nnc2ccc(S(=O)(=O)N3CCOCC3)cc21,-25.8,-0.4%,18.9µM*,-1.0%,6.0%,-28.3%
O=C(O)[C@H](Cc1ccccc1)NC(=O)C(c1ccccc1)(c1ccccc1)c1ccccc1,7.2,2.0%,26.7µM*,-4.5%,?,-26.4%
CCN(CC)c1ccc(/C=C2/SC(=O)N(C(C)C)C2=O)o1,-2.3,-9.1%,55.4%,?,?,31.6µM*
COc1cccc(C2CC(c3ccc(Cl)cc3)n3nc(N)nc3N2)c1 (stereo unspecified),-5.7,-5.9%,21.2µM*,8.8%,1.3%,?
COc1ccc(N2CCN(C(=O)c3nc(-c4ccc(Cl)cc4)n4c3CCCCC4)CC2)cc1,/,-5.4%,/,/,/,9.3%
C=CCOc1c(Br)cc(/C=C2\SC(=Nc3ccccc3)NC2=O)cc1OC,-15.8,-1.2%,-3.8%,?,-5.5%,-1.6%
Cc1cccc(CSc2cn(CC(=O)N3CCCC3)c3ccccc23)c1,/,-9.5%,/,/,/,5.7%
CCc1ccc(NC(=O)c2nc(S(=O)(=O)Cc3ccccc3)ncc2Cl)cc1,/,-4.5%,/,/,/,/
COc1ccc(/C=C/C(=O)Nc2cc(C)on2)cc1,-16.6,2.1%,29.9µM*,-0.7%,-8.5%,?
CCOc1ccccc1NC1=C(Cl)C(=O)N(c2ccc(OC)cc2)C1=O,8.8,-3.6%,-17.8%,-0.2%,-20.1%,?
O=C(Nc1ncc([N+](=O)[O-])s1)c1cccs1,-14.7,-3.4%,-8.4%,?,?,-12.4%
C/C(=C\C(=O)c1ccc(C)o1)Nc1ccc2c(c1)OCO2,/,-0.2%,-5.1%,-2.1%,-17.6%,5.8%
COc1ccccc1NC(=O)CCc1nc2ccccc2s1,-8.4,-7.2%,21.2µM*,2.4%,-9.2%,?
Brc1ccc(-c2csc(N3CCCCC3)n2)cc1,/,-1.9%,/,/,/,/
COc1ccc(N(C(=O)c2cccc(C)c2)S(=O)(=O)c2ccc(C)cc2)cc1,/,-10.1%,/,/,/,2.3%
Cc1ccc(S(=O)(=O)c2nc(C(C)(C)C)oc2N2CCOCC2)cc1,/,0.1%,?,-3.4%,8.4%,?
c1ccc(CNc2ncnc3ccc(-c4ccoc4)cc23)cc1,/,?,/,/,/,25.1µM*
SMILES,PI5P4Ka inh,KAT2A inh,PLK1 PBD inh,Rango complex inh,Rango release inh,VDR inhibitor
CCOC(=O)CNC(=O)O[C@@H]1C(=O)c2cc(Br)ccc2O[C@H]1c1cccc(OC)c1,/,/,/,/,/,7.5%
Cc1sc2nc(-c3cccnc3)[nH]c(=O)c2c1-c1ccccc1,-12.8,-13.6%,11.9µM*,1.5%,-8.7%,-14.0%
Nc1ccc2c(c1)C(=O)c1ccccc1-2,2.2,/,-17.6%,0.0%,-1.7%,6.6%
CCC1=NN2C(=N)/C(=C\c3ccc(SCc4ccco4)o3)C(=O)N=C2S1,-52.0*,-26.1%,?,?,-20.8%,-10.2%
CCN(C(=O)c1c(C)oc2ncnc(N3CCCCC3)c12)c1cc(C)ccc1C,/,16.6%,/,/,/,0.7%
CCOc1ccc(NC(=O)c2cnn(-c3ccc(C)c(C)c3)c2C2CCN(C(=O)OC(C)(C)C)CC2)cc1,/,-0.6%,/,/,/,-8.1%
CCN(C(=O)c1nn(-c2ccc(OC)c(Cl)c2)c(=O)c2c1c1ccccc1n2C)c1cc(OC)ccc1OC,/,-13.7%,/,/,/,-19.0%
COc1ccc(C(=O)N2CC(=O)Nc3ccc(F)cc3C2c2ccc(F)cc2)c(OC)c1 (stereo unspecified),/,-3.5%,/,/,/,-17.1%
O=C(NCCN1CCN(c2cccc(Cl)c2)CC1)C1CCCN(S(=O)(=O)c2cnc[nH]2)C1 (stereo unspecified),-0.3,-17.0%,-10.0%,-2.2%,-17.1%,4.4%
CSCC[C@H](NC(=O)[C@H](Cc1ccc(OS(=O)(=O)O)cc1)NC(=O)[C@@H](N)CC(=O)O)C(=O)NCC(=O)N[C@@H](Cc1c[nH]c2ccccc12)C(=O)N[C@@H](CCSC)C(=O)N[C@@H](CC(=O)O)C(=O)N[C@@H](Cc1ccccc1)C(N)=O,/,5.6%,/,/,/,-10.8%
O=[N+]([O-])c1ccc2nc(NCCCO)nc(-c3ccccc3)c2c1,-11.0,-5.1%,21.2µM*,?,?,?
O=C1N(c2ccccc2)CCN1c1ccccc1,6.2,-4.7%,-11.2%,-0.2%,-7.6%,3.7%
COc1cccc(CNC(=O)C2CCN(S(=O)(=O)c3c(C)nn(C)c3C)CC2)c1,7.1,-3.3%,26.7µM*,-2.9%,-25.4%,-18.4%
C=CC(C)(C)c1c(O)c(CC=C(C)C)c(O)c2c(=O)c3ccc(O)c(O)c3oc12,-12.0,/,6.9%,0.7%,-25.5%,9.1%
NC(=O)c1cc2ccc(O)cc2oc1=Nc1ccccc1,-72.2*,-5.9%,15µM*,?,?,-4.2%
COc1cc(/C=C2/S/C(=N/S(=O)(=O)c3ccccc3)NC2=O)c([N+](=O)[O-])cc1OC,?,-23.1%,26.7µM*,?,?,-7.9%
COc1cc(/C=C2/C(=O)N(c3ccc(C(=O)O)cc3)N=C2C)cc(OC)c1O,-15.0,-13.4%,39.9%,0.5%,-0.6%,-1.2%

# Screening data as filed in PubChem BioAssay.
